PP1 counter – blocks human PP1-alpha phosphatase, a PP5 counter-screen; purified PP1alpha, OMFP fluorescence; inhibition, % at 6.7 µM; 320,000 compounds, 0.9% hits; AID 2235;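 active means inhibition above the mean inhibition of all tested compounds plus 3 SD, computed separately for each screening campaign, cut at about 15% in these data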
PAFAH1B2 inh – blocks human PAF acetylhydrolase 1b catalytic subunit 2 | P68402 | recombinant PAFAH1B2, FP-rhodamine activity probe, fluorescence polarization | inhibition, % at 3.39 µM | 340,000 compounds, 1.2% hits | AID 492953;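 active means inhibition above the mean of all tested compounds plus 3 SD, cut at about 24% in these data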
PAFAH1B3 FP inh – inhibitors of human PAFAH1B3; 340,000 compounds, 0.28% hits; recombinant PAFAH1B3, FP-rhodamine probe, fluorescence polarization; inhibition, % at 3.39 µM;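 active means inhibition above the screen-wide average of all tested compounds plus 3 SD, cut at about 25% in these data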
PP5 primary – blocks human protein phosphatase 5 activity; P53041; purified PP5c, OMFP substrate fluorescence; inhibition, % at 6.7 µM; 320,000 compounds, 0.18% hits; AID 1987;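 active means inhibition above the campaign's mean inhibition across all tested compounds plus 3 SD, cut at about 9.5% in these data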
PAFAH2 inh – PAFAH2 (human) inhibition; recombinant PAFAH2, FP-rhodamine activity probe, fluorescence polarization; inhibition, % at 3.39 µM; 340,000 compounds, 0.99% hits; AID 492956;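 active means inhibition above the mean over all tested compounds plus 3 SD, cut at about 30% in these data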;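 further: inhibitors block probe labeling of enzyme so polarization drops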
pPAFAH inh – pPAFAH (human) enzyme inhibition. Q13093. recombinant pPAFAH, FP-rhodamine probe fluorescence polarization. inhibition, % at 3.39 µM. 330,000 compounds, 1.5% hits;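 active means inhibition above the mean inhibition across the screen plus 3 SD, cut at about 25% in these data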;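 further: inhibitors block binding of the rhodamine activity-based probe so polarization drops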
Target sequence (Q13093 whole entry, looked up): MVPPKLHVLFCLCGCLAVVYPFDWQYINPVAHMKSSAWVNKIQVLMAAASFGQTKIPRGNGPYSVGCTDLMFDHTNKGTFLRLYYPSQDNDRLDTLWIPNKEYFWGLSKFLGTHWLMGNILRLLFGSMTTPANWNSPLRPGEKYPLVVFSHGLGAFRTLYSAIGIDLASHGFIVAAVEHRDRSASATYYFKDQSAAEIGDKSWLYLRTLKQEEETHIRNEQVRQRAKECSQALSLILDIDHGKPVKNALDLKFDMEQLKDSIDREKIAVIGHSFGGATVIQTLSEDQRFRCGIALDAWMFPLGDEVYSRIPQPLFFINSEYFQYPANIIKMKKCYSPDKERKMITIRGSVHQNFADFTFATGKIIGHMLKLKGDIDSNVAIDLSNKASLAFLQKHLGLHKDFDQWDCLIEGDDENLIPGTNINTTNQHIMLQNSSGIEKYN
PP1 confirm – human PP1 phosphatase inhibition, confirmation; shares compounds with PP1 counter; purified PP1alpha, OMFP substrate fluorescence; inhibition, % at 6.7 µM; 1,900 compounds, 52% hits;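 active means mean PP1 inhibition above a set limit taken from the earlier primary screen, cut at about 15% in these data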
PP5 counter – PP5 phosphatase inhibition, counter-screen for PP1 inhibitors | purified PP5c, OMFP fluorescence | shares compounds with PP1 counter | inhibition, % at 6.7 µM | 1,900 compounds, 4% hits;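 active means mean PP5 inhibition over triplicate wells above about 9.5% taken from the earlier PP1 screen, limit read from the data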
Hits are given with their value; . = inactive; / = no result shown. This is a sample that favours compounds with a hit; in the whole collection about 3.4% have one here.

SMILES	PP1 counter	PAFAH1B2 inh	PAFAH1B3 FP inh	PP5 primary	PAFAH2 inh	pPAFAH inh	PP1 confirm	PP5 counter
O=C(NCCc1ccccc1)/C(=C\c1ccc([N+](=O)[O-])cc1)NC(=O)c1ccco1	.	.	.	.	.	.	/	/
COc1ccc(-c2cc(C(=O)Nc3cc(Cl)ccc3O)no2)cc1	.	.	.	.	.	.	/	/
CCCCCOC(=O)C1=C(C)NC(=O)NC1c1ccc2c(c1)OCO2 (stereo unspecified)	.	.	.	.	.	.	/	/
COc1ccc(C(=O)N/N=C/c2c[nH]c3ccccc23)cc1	.	.	.	.	.	.	/	/
O=C1N/C(=C/c2ccc(N3CCCC3)cc2)C(=O)N1c1ccccc1	23	.	.	.	.	.	.	.
CCCC(=O)NC(c1ccc2c(c1)OCO2)c1cc(Cl)c2cccnc2c1O (stereo unspecified)	20	.	.	.	.	32	24	.
COc1ccc(C(=O)NC(=S)Nc2ccc(N3CCCC3)cc2)cc1	.	.	.	.	.	.	/	/
COc1ccc(NC(=O)NNC(=O)C(O)(c2ccccc2)c2ccccc2)cc1	21	.	.	.	.	.	.	.
CCNC(=O)c1ccc2c(c1)C1C3CCC(C3)C1C(c1ccccc1)N2 (stereo unspecified)	.	.	.	.	.	.	/	/
COCCCNc1nc2ccccc2nc1NS(=O)(=O)c1cccs1	.	.	.	.	.	.	/	/
CC1CN(C2CCCCC2)C(=O)NC1=O (stereo unspecified)	/	.	.	/	.	/	/	/
O=C(O)C1C2CCC(O2)C1C(=O)Nc1cnn(Cc2ccccc2)c1 (stereo unspecified)	24	.	.	41	.	.	.	18
CNS(=O)(=O)c1cc(NC(=O)c2cnc(SC)n2-c2ccccc2)ccc1C	.	.	.	.	.	.	/	/
COc1cnc(-c2ccccn2)nc1Oc1c(C)cccc1C	18.8	.	.	.	.	.	25.2	.
CC(C)c1cc2c(c(O)c1O)[C@@]13CCCC(C)(C)C1CC2OC3=O (stereo partly specified)	44.1	54.0	.	.	61.0	30.1	.	.
Clc1cccc(Cl)c1CNc1ccc(N2CCCC2)cc1	18.7	/	/	.	/	27.4	.	.
CN1CCN(C(=O)CCCN2C(=O)/C(=C/c3ccccc3)SC2=S)CC1	.	.	.	.	.	.	/	/
Cc1ccc(-c2cc(C(=O)N/N=C/c3ccco3)[nH]n2)cc1	.	.	.	.	.	.	.	.
O=C(COc1ccc(F)cc1Cl)Nc1nc(-c2ccccn2)cs1	42	.	.	.	.	.	43	.
CCC(=O)N1CCc2cc(S(=O)(=O)CCC(=O)N3CCN(c4ccc(C(C)=O)cc4)CC3)ccc21	.	.	.	.	.	.	/	/
CC(=O)c1ccc(NC(=S)NC(=O)/C=C/c2ccco2)cc1	23	.	.	.	.	.	29	.
CCc1nc(SCc2cc(=O)[nH]c3ccccc23)c2c(C)c(C)sc2n1	/	.	.	/	.	/	/	/
O=C1c2ccccc2C(=O)c2c1cccc2-n1nnc2ccccc21	.	.	.	.	.	.	/	/
Cc1ccccc1Nc1nnc(SCC(=O)NC(=O)NCc2ccco2)s1	26	.	.	.	.	.	.	.
C=CCOC(=O)C1=C(C)NC(SCC(=O)Nc2nccs2)=C(C#N)C1c1cccs1 (stereo unspecified)	.	.	.	.	.	.	/	/
SMILES	PP1 counter	PAFAH1B2 inh	PAFAH1B3 FP inh	PP5 primary	PAFAH2 inh	pPAFAH inh	PP1 confirm	PP5 counter
CC1(C)NC(=O)N(CC(=O)N2CCN(S(=O)(=O)c3ccccc3C(F)(F)F)CC2)C1=O	.	.	.	.	.	.	/	/
CN1CCN(S(=O)(=O)c2cccc(C(=O)Oc3ccc(Br)cc3F)c2)CC1	34	.	.	.	.	.	.	.
O=C(O)c1ccc(CN(c2ccccc2)S(=O)(=O)c2ccccc2)cc1	.	.	.	.	.	.	/	/
COC(=O)/C(=C1/Oc2ccc(C)cc2S1)C(F)(F)F	.	.	.	.	.	.	/	/
CC1=NN(c2ccccc2)C(=O)/C1=C/c1cccs1	.	.	.	.	.	.	/	/
COc1ccc(NC(=O)C(C)N2C(=O)C3CC=C(Cl)CC3C2=O)cc1 (stereo unspecified)	/	.	.	/	.	/	/	/
Cc1cc(/C=N/n2cnnc2)c(C)n1-c1ccc(Cl)cc1	.	.	.	.	.	.	/	/
NS(=O)(=O)c1cccc(NC(=O)CSc2nc3nc(-c4cccs4)cc(C(F)(F)F)c3c(=O)[nH]2)c1	27	.	.	.	.	.	21	.
COc1cnc(-c2ccccn2)nc1N(C)C	.	.	.	.	.	.	/	/
C#CCOCCOCCOCCNc1nc(N2CCN(C(=O)CCCCCCCCCCNC(=O)Cn3cc(C[C@@H](C)O)nn3)CC2)nc(N2CCN(C(=O)CCCCCCCCCCNC(=O)[C@H](CCCCN)n3cc(C[C@@H](C)CC)nn3)CC2)n1	38	.	.	.	.	.	31	.
Cc1nn(C)cc1CN(C)C(=O)CCc1nnc(CCC2CCCCC2)o1	.	.	.	.	.	.	/	/
Cn1ccc2cc3c(cc21)CCN3C(=O)Nc1cccnc1	35	.	.	.	.	.	.	.
CCCCC1=CC2=CC(=O)C(C)(OC(=O)CC)C(=O)C2=CN1CCc1c[nH]c2ccccc12 (stereo unspecified)	20	.	.	.	.	.	.	.
Cc1c(-c2cccc(Cl)c2)nc2ccccc2c1C(=O)NC1CC1	/	.	.	/	.	/	/	/
COc1ccc(C(=O)NC(=O)COC(=O)c2ccc3ncsc3c2)cc1	.	/	/	.	/	.	/	/
CCOc1ccc(C(Nc2cccnc2)c2cc(Cl)c3cccnc3c2O)cc1 (stereo unspecified)	19	.	.	.	.	.	21	.
N#CC1CCN(C(=O)c2ccc3c(Cl)c4c(nc3c2)CCCC4)CC1	23	.	.	.	.	.	.	.
C/C(=N/O)c1ccccn1	36.2	.	.	.	.	.	.	.
CC(=O)Nc1ccc(Nc2ccc3c4c(cc(=O)n3C)-c3ccccc3C(=O)c24)cc1	.	.	.	.	.	.	/	/
Cn1c(=O)c(C(=O)Nc2ncccc2O)c(O)c2ccccc21	28	.	.	.	.	.	30	.
O=C(C1CCN(Cc2cn[nH]c2-c2ccc(F)cc2F)CC1)N1CCOCC1	43	.	.	.	.	.	.	.

Bioassay records as filed in PubChem.
